PubChem BioAssay (NCATS)
A number with no mark means an inactive call. Calls come from the whole dose curve; as a rule, active = well fitted curve in the direction sought with a large enough effect; inactive = no such curve, though single readings can be large or run the other way.

These compounds were tested against Alpha-galactosidase A (Homo sapiens) (UniProt P06280) (assay: Counterscreen for Glucocerebrosidase Inhibitors: qHTS Assay for Human alpha-Galactosidase at pH 4.5 (AID 992; note: 0% is about no effect)). Settings: purified enzyme, fluorogenic substrate; series mostly up to 76.9 µM; activity change, negative = inhibition: at the top concentration.
Chain of Alpha-galactosidase A (Homo sapiens) (P06280 whole entry, looked up): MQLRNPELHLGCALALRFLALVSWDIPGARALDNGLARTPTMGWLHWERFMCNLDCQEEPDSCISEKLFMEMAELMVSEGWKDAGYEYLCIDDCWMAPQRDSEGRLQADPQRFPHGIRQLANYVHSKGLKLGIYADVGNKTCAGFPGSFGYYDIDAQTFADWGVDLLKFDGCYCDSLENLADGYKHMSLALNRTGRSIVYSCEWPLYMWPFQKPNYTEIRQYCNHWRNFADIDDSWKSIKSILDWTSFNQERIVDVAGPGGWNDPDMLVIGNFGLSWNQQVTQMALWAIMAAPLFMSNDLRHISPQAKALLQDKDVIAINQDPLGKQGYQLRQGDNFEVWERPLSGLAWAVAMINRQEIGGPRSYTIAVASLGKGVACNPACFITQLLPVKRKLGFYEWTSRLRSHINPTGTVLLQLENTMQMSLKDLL
Procedure, shortened: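 Enzyme at 2 nM final was combined with compound (0.7 nM to 77 uM) and 80 uM 4-methylumbelliferyl alpha-D-galactopyranoside in 50 mM citric acid, 0.005% Tween-20, pH 4.5. After 20 min at room temperature, fluorescence was read (Ex 365/Em 440 nm); AC50 came from Hill fits.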

SMILES | activity change, negative = inhibition
N#C/C(=C\c1ccc(O)c(O)c1)C(=O)NCCCNC(=O)/C(C#N)=C/c1ccc(O)c(O)c1 | -5.4%
CCCn1c(=O)c2[nH]c(C3CCCC3)nc2n(CCC)c1=O | 0.128%
O=C(O)/C=C/c1ccc(O)c(O)c1 | 0.144%
C=CC[C@H](N)C(=O)O | 3.37%
N#Cc1cc2nc(O)c(O)nc2cc1[N+](=O)[O-] | -5.79%
CCCCCCCC/C=C\CCCCCCCC(=O)NCCc1ccc(O)c(O)c1 | -15.5%
COc1cc(CC(=O)O)ccc1O | -1.76%
N=C(N)SCCN | -0.0193%
c1ccc2nc(C3=NCCN3)ccc2c1 | 1.39%
CCCCOC(=O)NS(=O)(=O)c1sc(CC(C)C)cc1-c1ccc(Cn2c(CC)nc3c(C)cc(C)nc32)cc1 | -1.56%
CCCc1c(-c2ccc(O)cc2)nn(-c2ccc(O)cc2)c1-c1ccc(O)cc1 | -0.983%
NS(=O)(=O)c1cccc2c1c([N+](=O)[O-])cc1nc(O)c(O)nc12 | -4.21%
CC(=O)NNC(=O)N1Cc2ccccc2Oc2ccc(Cl)cc21 | 7%
NCCNS(=O)(=O)c1cccc2c(Cl)cccc12 | 1.42%
CCCOC(=O)c1c(-c2ccccc2)nc(CC)c(C(=O)SCC)c1CCC | -4.02%
CCn1c(=O)[nH]c2cc(Cl)c(Cl)cc21 | 3.01%
COc1cc2c(CCNC(C)=O)c[nH]c2cc1O | -1.88%
Oc1ccc(Cn2cc[nH]c2=S)cc1 | -0.813%
N[C@@H](Cc1ccc(O)c(I)c1)C(=O)O | 0.494%
CC[C@@H]1Cc2cc(O)ccc2C2=C1c1ccc(O)cc1C[C@H]2CC | 80.4%

SMILES | activity change, negative = inhibition
C[N+](C)(C)CC=O | -1.41%
Cc1cccc(C(=O)NCN2CCN(c3ccccc3C#N)CC2)c1 | -4.79%
C#CCn1c(=O)c2c(ncn2C)n(C)c1=O | -1.62%
Cn1c(=O)c2[nH]c(-c3ccc(S(=O)(=O)O)cc3)nc2n(C)c1=O | 14.3%
Cn1c(=O)[nH]c2ncn(C)c2c1=O | 4.37%
CN[C@H](CC(=O)O)C(=O)O | -0.739%
C[C@H](O)C(=O)C1=Nc2c(nc(N)[nH]c2=O)NC1 | 11.7%
Clc1nccc2c1ccc1ccccc12 | -2.22%
O=c1[nH]ccc2c(O)cccc12 | 0.968%
COc1ccccc1N1CCN(CCN(C(=O)c2ccc(F)cc2)c2ccccn2)CC1 | -1.6%
Cc1nc(N=Nc2ccc(C(=O)O)cc2)c(COP(=O)(O)O)c(C=O)c1O | -0.52%
NC(=Nc1ccccc1)NC(=O)c1nc(Cl)c(N)nc1N | -2.55%
O=[N+]([O-])c1cccc2cn[nH]c12 | -2.75%
COC(=O)[C@H](NC(=O)c1cc(-c2ccccc2)nc2ccccc12)c1ccccc1 | -7.68%
CCCCCCCCCCCCCCC[C@H](O)[C@H](N)CO | -2.95%
NOCC(=O)O | -4.01%
N[C@@H](Cc1c[nH]c2ccccc12)C(=O)O | -1.81%
Cc1nc(N=Nc2cc(S(=O)(=O)O)c3cc([N+](=O)[O-])cc(S(=O)(=O)O)c3c2)c(COP(=O)(O)O)c(C=O)c1O | 0.792%
N=C(N)SCCc1cnc[nH]1 | 3.31%
S=C(S)N1CCCC1 | -0.0853%
